In PubChem BioAssay (NCI) one finds growth inhibition data, which are given here for eight compounds.

This assay in a line: NCI Yeast Anticancer Drug Screen. Data for the mgt1 strain (AID 153). Particulars: S. cerevisiae mgt1 mutant growth inhibition, hits give high values. The protocol:
Growth inhibition of yeast strains with defined genetic alterations is measured as a screen for potential anti-cancer activity. Selected strains with alterations in DNA damage repair or cell cycle control were exposed to compounds and growth inhibition was measured relative to vehicle treated controls. The strain used in this assay is mgt1

Compounds without any hit were thinned out: in the full panel of roughly 79,000, 15% have a hit. Values without a mark were called inactive. Activity calls are given as the source filed them. No stated cut-off is given here; in the data, active means growth inhibition above about 70%; inactive means the rest.

On to `CC12CCC(C1)C(C)(C)C2OC(=O)c1ccccc1N` (stereo not given), for which the growth inhibition runs as follows: (at 1.2 µM) -3%; (at 3.7 µM) 0%; (at 11.0 µM) -5%; (at 33.0 µM) -9%; (at 100.0 µM) 5%.
With `COc1ccc(OC)c(/C=C/[N+](=O)[O-])c1`, the growth inhibition is, setting by setting: (at 1.2 µM) 0%; (at 3.7 µM) -2%; (at 11.0 µM) 2%; (at 33.0 µM) 23%; (at 100.0 µM) 100% (active).
For `Nc1nc(-c2ccccc2)c(-c2ccccc2)[se]1`, in that order: -3%, 1%, 0%, 2% and 12%.
Consider `O=c1oc2ccccc2c(O)c1C(c1ccc2ccccc2c1)c1c(O)c2ccccc2oc1=O`, for which the growth inhibition was 17% (at 1.2 µM); 17% (at 3.7 µM); 33% (at 11.0 µM); 83% (active) (at 33.0 µM); 98% (active) (at 100.0 µM).
As for `Cc1nc2ccccc2cc1C[N+]12CN3CN(CN(C3)C1)C2`, the growth inhibition (at 1.2 µM) is 2%; the growth inhibition (at 3.7 µM) was 5%; the growth inhibition (at 11.0 µM) was 4%; the growth inhibition (at 33.0 µM) was 6%; the growth inhibition (at 100.0 µM) is 36%.
As for `[N-]=[N+]=C1C(Cl)=C(Cl)C(Cl)=C1Cl`, the growth inhibition reads like this: (at 1.2 µM) -1%; (at 3.7 µM) -1%; (at 11.0 µM) 46%; (at 33.0 µM) 95% (active); (at 100.0 µM) 99% (active).
Turning to `CCC1(OC(=O)CN)C(=O)OCc2c1cc1n(c2=O)Cc2cc3ccccc3nc2-1` (stereo not given), the growth inhibition (at 1.2 µM) is 20%; the growth inhibition (at 3.7 µM) was 25%; the growth inhibition (at 11.0 µM) is 50%; the growth inhibition (at 33.0 µM) was 80% (active); the growth inhibition (at 100.0 µM) is 91% (active).
Taken in the same sequence, the figures for `CSC(=Nc1ccccc1)N(c1ccccc1)c1nc(=[N+](C)C)ss1` were 2%, 7%, 84% (active), 98% (active) and 99% (active).
